Reference: PubChem BioAssay (EPA / NIEHS)
Records with an inconclusive call do not appear. Some compounds were tested as several samples or in several runs, with calls that do not always agree. Calls of active or inactive are those of the source. The calls were made as follows, unless noted: active = hit-call score of the fitted dose curve at least 0.9, where 1 is the maximum; inactive = score below 0.9.

Experiments:
[1] = read-out: Interleukin-8 (IL8), CXCL8 (gene 3576); test: BSK_3C_IL8: BioMAP Diversity Plus: 3C Assay for Interleukin-8 (IL8) Biomarker Activity (AID 2283020); conditions: primary human endothelial cells (HUVEC); actives raise or lower the signal
Summary of the method: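 IL-8 was measured by ELISA in HUVEC cultures 24 h after chemical dosing, with gain or loss of signal fitted relative to DMSO. Parallel SRB total-protein staining tracked overt cytotoxicity.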

[2] = read-out: Monokine induced gamma interferon (MIG), CXCL9 (gene 4283); test: BSK_3C_MIG: BioMAP Diversity Plus: 3C Assay for Monokine induced gamma interferon (MIG) Biomarker Activity (AID 2283021); conditions: primary human endothelial cells (HUVEC); actives raise or lower the signal;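 as to AC50: MIG protein level measured by immunoassay in the treated endothelial cultures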
Summary of the method: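 ELISA measurement of MIG in human umbilical vein endothelial cells 24 h after treatment. Cytotoxicity tracked by SRB staining in parallel cultures; gain or loss of signal fitted relative to DMSO.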

[3] = BSK_3C_SRB: Viability Assessment in the BioMAP Diversity Plus: 3C Assay (AID 2283023); conditions: primary human endothelial cells (HUVEC);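 also: fitted both ways against DMSO so a hit may be signal rise or drop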
Summary of the method: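 Cytotoxicity readout in parallel HUVEC 3C cultures: after 24 h compound exposure, cells fixed with 10% TCA, stained with 0.1% SRB and read at 560 nm. Gain or loss relative to DMSO fitted.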

[4] = read-out: Matrix Metallopeptidase 1 (MMP1), MMP1 (gene 4312); test: BSK_BE3C_MMP1: BioMAP Diversity Plus: BE3C Assay for Matrix Metallopeptidase 1 (MMP1) Biomarker Activity (AID 2283024); conditions: primary human bronchial epithelial cells; actives raise or lower the signal
Summary of the method: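 ELISA measurement of MMP-1 after 24 h compound exposure of primary human bronchial epithelial cells. Changes in either direction fitted relative to DMSO; parallel SRB staining checked overt cytotoxicity.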

[5] = BSK_3C_Vis: BioMAP Diversity Plus: 3C Assay for Morphology Visualization (AID 2283025); conditions: primary human endothelial cells (HUVEC);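 also: fitted both ways so gain or loss versus DMSO counts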;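 as to AC50: light microscopy image of cell morphology used as background control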
Summary of the method: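 Light-microscopy visualization of HUVEC cultures at 24 h post-treatment, with DMSO as baseline for bidirectional fitting.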

[6] = read-out: Pselectin, SELP (gene 6403); test: BSK_4H_Pselectin: BioMAP Diversity Plus: 4H Assay for Pselectin Biomarker Activity (AID 2283026); conditions: primary human endothelial cells (HUVEC); actives raise or lower the signal
Summary of the method: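 ELISA of surface P-selectin on HUVEC, 24 h after dosing, with parallel SRB staining (0.1% after 10% TCA fixation, 560 nm) for overt cytotoxicity. Activity fitted in both directions relative to DMSO.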

[7] = BSK_4H_SRB: Viability Assessment in the BioMAP Diversity Plus: 4H Assay (AID 2283027); conditions: primary human endothelial cells (HUVEC);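 also: cells exposed to compound for 24 h before staining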;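 as to AC50: curves fitted both ways versus DMSO so AC50 may be loss or gain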
Summary of the method: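 Cytotoxicity read-out in primary human endothelial cells: after 24 h compound exposure, cells were TCA-fixed (10%), stained with 0.1% SRB and absorbance taken at 560 nm. Values fitted in both directions relative to DMSO.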

[8] = BSK_BE3C_SRB: Viability Assessment in the BioMAP Diversity Plus: BE3C Assay (AID 2283028); conditions: primary human bronchial epithelial cells;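 as to AC50: fitted both ways so AC50 may mark signal gain or loss versus DMSO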
Summary of the method: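 Cytotoxicity read-out: SRB (0.1%) staining of TCA-fixed (10%) human lung bronchial epithelial cells, absorbance 560 nm, 24 h post-dosing. Curves fitted both directions relative to DMSO.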

[9] = read-out: Thrombomodulin, THBD (gene 7056); test: BSK_3C_Thrombomodulin: BioMAP Diversity Plus: 3C Assay for Thrombomodulin Biomarker Activity (AID 2283029); conditions: primary human endothelial cells (HUVEC); actives raise or lower the signal
Summary of the method: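 ELISA measurement of thrombomodulin on HUVEC surface 24 h after chemical dosing; activity fitted in both directions relative to DMSO vehicle.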

[10] = target: human Vitamin D Receptor (VDR), VDR (gene 7421) (UniProt P11473); test: ATG_VDR_TRANS: Attagene TRANS-FACTORIAL HepG2 Assay for human Vitamin D Receptor (VDR) (AID 2283022; active = hit-call score of the fitted dose curve at least 0.9, where 1 is the maximum)
Sequence of human Vitamin D Receptor (VDR), VDR (gene 7421) (P11473 whole entry, looked up, the tested form may be a part): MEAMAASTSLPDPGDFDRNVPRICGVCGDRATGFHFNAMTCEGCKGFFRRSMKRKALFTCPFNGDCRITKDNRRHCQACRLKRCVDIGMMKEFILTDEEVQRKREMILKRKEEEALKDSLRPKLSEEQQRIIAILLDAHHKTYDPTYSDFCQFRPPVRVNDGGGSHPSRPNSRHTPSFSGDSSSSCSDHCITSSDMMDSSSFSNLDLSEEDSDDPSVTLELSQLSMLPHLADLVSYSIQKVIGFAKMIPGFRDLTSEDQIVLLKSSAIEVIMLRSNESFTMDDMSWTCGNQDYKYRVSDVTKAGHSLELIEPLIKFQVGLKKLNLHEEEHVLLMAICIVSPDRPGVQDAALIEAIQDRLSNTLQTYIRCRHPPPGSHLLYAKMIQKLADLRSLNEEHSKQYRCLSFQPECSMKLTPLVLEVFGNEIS
Summary of the method: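 Transactivation by an exogenous VDR-Gal4 chimera in transiently transfected HepG2 cells was measured as reporter transcript level 24 hours after chemical treatment. RT-PCR products were analysed by capillary electrophoresis and fitted in the positive direction relative to DMSO.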

Measured: AC50

O=c1n(Cl)c(=O)n(Cl)c(=O)n1Cl
not listed: [10]
inactive: all other assays above

CCCCC(C#N)(Cn1cncn1)c1ccc(Cl)cc1 (stereo not drawn)
active: [5] 9.8 µM
not listed: [10]
inactive: all other assays above

COC(=O)NC(=S)Nc1ccccc1NC(=S)NC(=O)OC
active: [9] 10.8 µM
inactive: all other assays above

CSC(=O)c1c(C(F)F)nc(C(F)(F)F)c(C(=O)SC)c1CC(C)C
active: [1] 32.4 µM | [3] 14.6 µM | [4] 6.22 µM | [5] 13.7 µM | [6] 15 µM | [7] 25.7 µM | [8] 16.8 µM
inactive: [2] | [10] | [9]

CCOc1cc(C(C)(C)C)ccc1C1COC(c2c(F)cccc2F)=N1 (stereo not drawn)
active: [1] 23.9 µM | [2] 32.1 µM | [3] 15.1 µM | [4] 10.3 µM | [5] 22 µM | [6] 22.2 µM | [7] 27.6 µM
inactive: [10] | [9]

CS(=O)(=O)c1cc(C(F)(F)F)ccc1C(=O)c1cnoc1C1CC1
not listed: [8]
inactive: all other assays above

CC1(C)CCC(=Cc2ccc(Cl)cc2)C1(O)Cn1cncn1 (stereo not drawn)
active: [7] 0.803 µM
inactive: all other assays above

COC(=O)N(C(=O)N1CO[C@@]2(C(=O)OC)Cc3cc(Cl)ccc3C2=N1)c1ccc(OC(F)(F)F)cc1
active: [3] 3.97 µM | [6] 5.19 µM | [7] 7.13 µM
not listed: [8]
inactive: all other assays above

CC1(C)CON(Cc2ccccc2Cl)C1=O
not listed: [8]
inactive: all other assays above

CC(C)N1C(=O)c2ccccc2NS1(=O)=O
not listed: [8]
inactive: all other assays above

COCC(C)N(C(=O)CCl)c1c(C)csc1C (stereo not drawn)
active: [5] 39 µM | [6] 14.6 µM
inactive: [1] | [2] | [10] | [3] | [4] | [5] | [6] | [7] | [9]

CCCCC(O)(Cn1cncn1)c1ccc(Cl)cc1Cl (stereo not drawn)
active: [4] 12.8 µM | [7] 14.3 µM
not listed: [10]
inactive: all other assays above

CNC(=O)N(C)c1nnc(C(C)(C)C)s1
not listed: [8]
inactive: all other assays above

OC(c1ccc(Cl)cc1)(c1ccc(Cl)cc1)C(Cl)(Cl)Cl
active: [1] 15.3 µM | [2] 30.3 µM | [3] 21.2 µM | [4] 34.1 µM | [5] 16.3 µM | [6] 17.3 µM | [7] 28.6 µM | [8] 12.9 µM | [9] 0.258 µM
inactive: [10]

CCC(C)n1c(=O)[nH]c(C)c(Br)c1=O (stereo not drawn)
inactive: all assays above

Nc1c(Cl)c(Cl)nc(C(=O)O)c1Cl
not listed: [10]
inactive: all other assays above

CCN(CC)C(=O)C(C)Oc1cccc2ccccc12 (stereo not drawn)
active: [3] 5.16 µM | [4] 5.25 µM | [5] 9.8 µM
not listed: [10]
inactive: all other assays above

Clc1cccc(C(Cl)(Cl)Cl)n1
not listed: [8] | [10]
inactive: all other assays above

COP(=S)(OC)SCn1nnc2ccccc2c1=O
active: [6] 35.1 µM
not listed: [8] | [10]
inactive: all other assays above

O=P(O)(O)CCCl
not listed: [10]
inactive: all other assays above

O=C1C2CC=CCC2C(=O)N1SC(Cl)(Cl)Cl (stereo not drawn)
active: [4] 12.1 µM | [5] 39 µM | [6] 23.9 µM
not listed: [8] | [10]
inactive: all other assays above
